According to ChEMBL document CHEMBL3988442, “University of Dundee, Small-Polar-MMV Screening Library” (2021):
Hit rate of the full screen: of about 38,000 compounds, about 1,200 (3.2%) showed an effect of 50% or more. The median lay at about -58%. The sample holds strong results, similar compounds and a random draw of the others, so the mix is not that of the screen.

System: Plasmodium falciparum
Assay: Calibr Malaria Delayed Death Assay SOP
Format: functional, organism-based
Parameters: scale not given: in the data most compounds retested in dose-response had high values
Details: concentration 4.99e-06 (unit not given; other assays of the set use mol/L)

| Structure (SMILES) | Percent Effect |
| --- | --- |
| Cc1ncc(CN2CCC(c3ccnn3C)CC2)n1-c1ccccc1 | 30.79% |
| CN1CCCC1CNC(=O)CCCOCc1ccccc1 (stereo not drawn) | -50.92% |
| COC[C@@H]1CC[C@H]2[C@H](CCN2S(=O)(=O)c2cccc(F)c2)O1 | -8.99% |
| CCC1CN(Cc2c(O)ccc3oc4c(c23)CCCC4)CCO1 (stereo not drawn) | 59.59% |
| Cc1ccc(C(=O)O)cc1CNC(=O)CN1CC[C@](C)(O)C(C)(C)C1 | -2.954% |
| CN(C)c1ccc(C(=O)NCC2(c3ccccc3)CCOCC2)cc1 | -48.74% |
| CC(NCC(=O)Nc1ccc(N2CCCCCC2)cc1)c1cccs1 (stereo not drawn) | 21.94% |
| Cn1ccnc1CN(Cc1cccnc1)CC1CCCO1 (stereo not drawn) | -29.26% |
| CN(CC1Cc2ccccc2CN1C)c1nc(N)nc2c1CCNCC2 (stereo not drawn) | -16.74% |
| Cc1csc(C(=O)NCCn2nc(-n3cncn3)ccc2=O)c1 | -119.2% |
| CCn1ncc2c1C(COC)N(C(=O)c1ccsc1)CC2.O=C(O)C(F)(F)F (stereo not drawn) | -121.1% |
| CN(C)C(=O)CO[C@H]1CN(Cc2ccoc2)[C@@H]2COC[C@H]12.O=C(O)C(F)(F)F | -8.838% |
| CCOc1ccc(CNC(C)c2cccc(S(=O)(=O)NC)c2)cc1 (stereo not drawn) | 46.18% |
| COC1CN(C(=O)NCC(N)=O)CCC(=O)N(C)c2ccccc21 (stereo not drawn) | -44.55% |
| Cc1c(C)n(Cc2ccccn2)c2nc3c(c(N)c12)CCCC3 | 45.51% |
| Cc1cccc(OC(C)C(=O)NCC2(N(C)C)CCCC2)c1 (stereo not drawn) | 80.49% |
| CC1CN(CC(=O)NC2CCCC2)CCN1c1ccc2nncn2n1 (stereo not drawn) | -5% |
| COCC(=O)NC1CC2(CCN(CCF)CC2)Oc2ccccc21.O=C(O)C(F)(F)F (stereo not drawn) | -129.2% |
| COCCN1CC[C@@H](OC)[C@@H]1Cc1ccccc1.O=C(O)C(F)(F)F | 1.708% |
| O=C(NCCc1csc(-c2ncccn2)n1)c1cnn2c1CCCC2 | -31.93% |
| O=C(c1cccc2cn[nH]c12)N1CCCC1c1noc(C2CC2)n1 (stereo not drawn) | -53.04% |
| Cc1cc(C2CCCN2CCC(=O)N2CCc3sccc3C2)no1 (stereo not drawn) | -5.731% |

| Structure (SMILES) | Percent Effect |
| --- | --- |
| CCN1CC2(CCC1=O)CCN(Cc1cccc(C#N)c1)CC2 | -206% |
| Cc1n[nH]c2ncc(CNC3CCN(Cc4ccccn4)CC3)cc12.Cl | -31.75% |
| COCCOCC(=O)NC1CCN(c2ccccn2)CC1 | -21.4% |
| CC1CCCCN1CCNC(=O)c1ccn(-c2ccc(F)cc2)n1 (stereo not drawn) | 33.02% |
| CC(C)CN(Cc1ccccn1)Cc1ccccc1C(=O)O | -129.3% |
| COCCCN1CC2(CCCN(c3ncc(Cl)cc3F)C2)CCC1=O (stereo not drawn) | -81.54% |
| COCc1ncc(CN2CCC(Oc3ccc(OC)cc3)CC2)cn1 | -166.1% |
| Cl.Clc1ccc(-c2ccc(C3CNCCO3)nc2)cc1 (stereo not drawn) | 85.23% |
| COc1ncccc1CNCc1c(C(C)C)nn(C)c1Cl | 51.46% |
| Cc1ccc(CN2CCC3(CC2)CCN(Cc2ccoc2)CC3)cc1.O=C(O)C(F)(F)F.O=C(O)C(F)(F)F | 92.5% |
| Cc1ccc(Cl)cc1NC(=O)Nc1c[nH]c(=O)[nH]c1=O | -189.6% |
| N#Cc1cccc(CNC(=O)Nc2cccnc2N2CCCC2)c1 | -57.4% |
| CC(C)n1cnnc1CCNCc1cn(CCC(N)=O)c2ccccc12 | -17.79% |
| CC(CO)(NC(=O)NCCc1ccc(Br)s1)C1CC1 (stereo not drawn) | -76.18% |
| COc1ccc(-c2cn3c(n2)CO[C@@H](CNCc2nccn2C)C3)cc1 | 20.49% |
| c1cnc(N2CCC3(COCc4cnc(N5CCOCC5)nc43)C2)nc1 (stereo not drawn) | -59.23% |
| O=C(O)C(F)(F)F.O=C(c1cocn1)N1C[C@H]2CCC[C@@]2(COc2ccccn2)C1 | 50.75% |
| COCCn1ccc(=O)c(OCC(=O)Nc2cccc(OC)c2)c1C | -50.47% |
| O=C(NC1CC2(CCN(CCO)CC2)Oc2ccccc21)c1csnn1 (stereo not drawn) | -18.14% |
| COc1ccc(C(=O)C2CCCN(Cc3ccncc3)C2)c(OC)c1 (stereo not drawn) | -20.34% |
| COCCN1CC[C@H](OC)[C@@H]1Cc1ccccc1.O=C(O)C(F)(F)F | 62.78% |
| CCOc1ccnc(N2CCCN(c3nc(C4CC4)ns3)CC2)n1 | 50.17% |

| Structure (SMILES) | Percent Effect |
| --- | --- |
| O=C(c1cccnc1)N1CC(S(=O)(=O)c2ccc(Cl)cc2)C1 | -41.36% |
| Cc1nnc(NC(=O)NCc2ccc(OC3CCCC3)nc2)s1 | 2.114% |
| Cc1ccc(C(=O)N2CCC3(CCC(=O)N(CC(C)O)C3)CC2)c(O)c1 (stereo not drawn) | -27.05% |
| N#Cc1ccc(NCC(O)c2ccco2)c(C(F)(F)F)c1 (stereo not drawn) | -33.98% |
| NCCC(Cc1ccccc1)c1ccco1 (stereo not drawn) | 83.75% |
| COc1ccc2oc(C(C)NC(=O)NCc3noc(C)n3)c(C)c2c1 (stereo not drawn) | -10.38% |
| Cc1nc(C(=O)N2CC[C@@]3(C[C@H](NS(C)(=O)=O)CCO3)C2)cs1 | -13.09% |
| CC(NC(=O)c1cccs1)(C(N)=O)c1cccc(C(F)(F)F)c1 (stereo not drawn) | -110.1% |
| COc1cc(C#N)ccc1OC12CCCN(CC1)C2 (stereo not drawn) | -68.61% |
| Clc1ccc(C2(CNC3=NCCN3)CCCCC2)cc1.I | 89.77% |
| COCCCOc1ccc(C(=O)N(C)Cc2cccc(O)c2)cn1 | -93.61% |
| CCN(CC)c1ncnc2c1CCN(c1ccc(C)nn1)CC2 | -148.5% |
| Cc1nc(CN2CCC23CCN(Cc2ccco2)CC3)cs1 | -38.18% |
| c1ccc(Cc2noc(CN3CCCCC3Cn3cccn3)n2)cc1 (stereo not drawn) | -99.91% |
| COc1ccc(N2CCCC3(C2)CN(c2nncs2)CCO3)cc1 (stereo not drawn) | 87.98% |
| CCOCCN1CCN([C@@H]2c3ccccc3C3(CCNCC3)[C@H]2O)CC1 | -70.37% |
| CC(C)N(C)C(=O)C1=NOC2(CCN(C(=O)c3ccnnc3)C2)C1 (stereo not drawn) | -187.4% |
| Cc1noc(CN(C)CC2CCN(CCO)CC2)n1 | -70.26% |
| CN1CCN(C[C@@H]2OC[C@H]3CN(CCc4ccccc4)CC[C@H]32)CC1.O=C(O)C(F)(F)F.O=C(O)C(F)(F)F.O=C(O)C(F)(F)F | 64.83% |
| CCN1C[C@@H]2[C@@H](OC)CCN(S(=O)(=O)c3cccnc3)[C@@H]2C1.O=C(O)C(F)(F)F.O=C(O)C(F)(F)F | -23.75% |
| O=C(NCCCn1ccccc1=O)c1cnc(-c2ccsc2)s1 | -39.04% |
| CCCc1nc(CN(CC)Cc2ccoc2)no1 | -101% |

| Structure (SMILES) | Percent Effect |
| --- | --- |
| COCCN1C[C@@H]2[C@@H](OC)CCN(Cc3ccc(C)o3)[C@@H]2C1.O=C(O)C(F)(F)F.O=C(O)C(F)(F)F | 3.217% |
| Fc1cnc(N2CCCC3(CCN(Cc4nccs4)C3)C2)nc1 (stereo not drawn) | 21.75% |
| Cc1cccc(NC(=O)c2cccc(OCc3nnnn3C)c2)n1 | 80.42% |
| CCN(CC)Cc1cc(=O)n2c(n1)CN(C(=O)c1ccnnc1)CCC2.O=C(O)C(F)(F)F | -110.9% |
| CSCC(=O)N1CCc2nc(C)nc(NCc3ccccc3)c2CC1 | -13.73% |
| CCC(C)N1CCc2nc(N3CCCC3)nc(NC(C)C)c2C1 (stereo not drawn) | 77.92% |
| CN(Cc1ccccc1)CC1CC2(CO1)CN(Cc1cnn(C)c1)C2 (stereo not drawn) | 50.64% |
| CN(C)C1(CNc2ncc(Br)cn2)CCOCC1 | 27.48% |
| CCO[C@H]1COC[C@@H]1NC(=O)CCc1nc(-c2ccccc2)no1 | -93.65% |
| CSCC(=O)N1CCOC(c2nc(C(C)C)n[nH]2)C1 (stereo not drawn) | -97.79% |
| O=C(c1cccs1)N1CC[C@H](O)[C@@H]1Cc1ccccc1 | -5.522% |
| CN(C)S(=O)(=O)N1CC[C@]2(O)CCN(CCCc3cccnc3)C[C@@H]2C1 | -68.67% |
| Cc1cc(C(=O)Nc2cnn(CC(F)(F)F)c2)nc(N2CCOCC2)n1 | -108.9% |
| CN(Cc1ncc(C(C)(C)C)o1)C1CCCN(c2cccnn2)C1 (stereo not drawn) | -55.67% |
| Cl.Cl.O=C([C@H]1CCCN1)N1CC2(CCNCC2)c2cc(Cl)ccc21 | 58.74% |
| CCc1cc(NCCc2cccnc2)n2nc(C)c(C)c2n1 | -66.72% |
| Cc1cc2[nH]c(=O)oc2cc1S(=O)(=O)N1CCC(N2CCCC2=O)CC1 | -16.02% |
| COc1ccc([C@@H]2NC(=O)N[C@H]3OCCC[C@H]32)cc1 | 13.26% |
| N#Cc1c(SCCN2CCOCC2)sc2c(O)cc(O)nc12 | 20.53% |
| CO[C@H]1CC[C@H]2[C@H]1OCCN2Cc1ccc(F)cc1.O=C(O)C(F)(F)F | -88.16% |
| O=C(CCc1cccnc1)N1CCC2(CCN(CC3CCCC3)C2)C1.O=C(O)C(F)(F)F.O=C(O)C(F)(F)F (stereo not drawn) | 15.87% |
| Cc1cccc(OCC(O)CNCc2c(C)nn(C)c2N(C)C)c1 (stereo not drawn) | 22.52% |
